An excerpt weighted towards active compounds, which were near 4.1% of everything screened.
Shn3 inh set2: Schnurri-3 reporter inhibition in Clone20 osteoblasts | Clone20 osteoblast Shn3 3'UTR firefly luciferase, 24 h | inhibition, % at 12.5 µM | AID 588674 | 0.52% of 360,000 active;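 active = mean inhibition of at least 75% with every replicate also reaching 75%; inconclusive = mean inhibition at least 75% but some replicate below; inactive = mean inhibition below 75%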;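 also: 0% = median of neutral control wells and 100% = pilot-screen positive control compound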
TROY signal inh: inhibitors of TROY-dependent NF-kB signaling; Q293 LMP1-TROYcd NF-kB luciferase reporter, 4 h; inhibition, % at 10 µM; 0.98% of 360,000 active; AID 1347056;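 active = compounds whose plate-normalised and pattern-corrected inhibition of the luciferase reporter signal at the single screening dose is 50% or more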
MITF TRPM1 inh: inhibitors of MITF-driven TRPM1 promoter in melanoma cells | SK-MEL-5 TRPM1 promoter luciferase, 24 h | inhibition, % at 12.5 µM | 0.83% of 330,000 active;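 active = mean inhibition across replicates of 60% or more, whatever share of single replicates reaches that level; inconclusive = some that reach 60%, reason not given; inactive = mean inhibition across replicates below 60%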
Peg3 prom inh: Peg3 promoter activity inhibition. HeLa PEG-Prom luciferase reporter, luminescence, overnight. inhibition, % at 20 µM. 1.7% of 360,000 active;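 active = inhibition of at least 50% at 20 µM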
EBV LMP1 NFkB: reduces LMP1-driven NF-kappaB luciferase signal; 0.69% of 350,000 active; inhibition, % at 12.5 µM; LMP1-induced NF-kappaB luciferase reporter cells, luminescence; in the data active = inhibition above about 41%; inconclusive = no clear call, values can overlap the other calls;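 also: 0% = neutral control wells and 100% = reference inhibitor control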
TWEAK-Fn14 inh: inhibitors of TWEAK-Fn14 interaction signaling; AID 1159606; inhibition, % at 10 µM; 2% of 360,000 active; TWEAK-stimulated Fn14 reporter cells, luciferase luminescence, 8 h; in the data active = inhibition above about 50%
Active calls of the source: *.

CCOC(=O)c1ccccc1NC(=O)C1CCN(c2ncnc3sc(C)c(C)c23)CC1 was read as Shn3 inh set2 38, TROY signal inh 1, MITF TRPM1 inh 14, Peg3 prom inh 16, EBV LMP1 NFkB 19 and TWEAK-Fn14 inh -22.
C/C(=N\Nc1cccc2cccnc12)c1ccccn1 was read as Shn3 inh set2 12, TROY signal inh -6, MITF TRPM1 inh -47, Peg3 prom inh -113, EBV LMP1 NFkB -42 and TWEAK-Fn14 inh 70*.
For COc1cccc(Sc2nc(-c3ccccc3)ncc2S(C)(=O)=O)c1 the results were Shn3 inh set2 -89, TROY signal inh 71*, Peg3 prom inh -19, EBV LMP1 NFkB -68 and TWEAK-Fn14 inh 91*.
`CS(=O)(=O)N(CC(=O)N/N=C/c1cccc2c1OCCO2)c1ccccc1Br` gave Shn3 inh set2 -2, TROY signal inh -7, MITF TRPM1 inh 5, Peg3 prom inh 17, EBV LMP1 NFkB -3 and TWEAK-Fn14 inh -13.
`C(=C\c1sc(Nc2ccccc2)n[n+]1-c1ccccc1)/c1ccccc1` gave Shn3 inh set2 -18, TROY signal inh -51, MITF TRPM1 inh 79*, Peg3 prom inh 101*, EBV LMP1 NFkB -2 and TWEAK-Fn14 inh -3.
COc1ccc(NC(=O)CCC(=O)c2cccs2)c(OC)c1 was read as Shn3 inh set2 -12, TROY signal inh 2, MITF TRPM1 inh -23, Peg3 prom inh -52, EBV LMP1 NFkB -4 and TWEAK-Fn14 inh 57*.
`COc1ccc(NC(=O)C2(C)CCN2C(=O)Cc2ccc(Cl)cc2Cl)cc1OC` (centres undefined) gave Shn3 inh set2 17, TROY signal inh -4, Peg3 prom inh 2 and TWEAK-Fn14 inh 2.
Screening COc1cccc(C=C(C(C)=O)C(=O)c2ccccc2)c1 returned TROY signal inh 14 and TWEAK-Fn14 inh 51*.
`CN(c1ccc(Cl)cc1)c1cc(=O)n(C)c2ccccc12` gave Shn3 inh set2 9, TROY signal inh -47, MITF TRPM1 inh 27, Peg3 prom inh -39, EBV LMP1 NFkB -26 and TWEAK-Fn14 inh -43.
`CC(=O)C1=C(O)C(=O)N(CCC(=O)O)C1c1ccc(Cl)cc1Cl` (centres undefined) gave Shn3 inh set2 -6, TROY signal inh -13, MITF TRPM1 inh 4, Peg3 prom inh -19, EBV LMP1 NFkB -27 and TWEAK-Fn14 inh -12.
`Cc1ccc(C(=O)NCC(=O)Nc2ccc3c(c2)OCCO3)cc1` gave Shn3 inh set2 -29, TROY signal inh -26, MITF TRPM1 inh -14, Peg3 prom inh -67, EBV LMP1 NFkB -5 and TWEAK-Fn14 inh -6.
For C=CCN1C=C/C(=C\C=C(C#N)C#N)c2ccccc21 the results were Shn3 inh set2 5, TROY signal inh -4, MITF TRPM1 inh 11, Peg3 prom inh 11, EBV LMP1 NFkB 2 and TWEAK-Fn14 inh 19.
Screening CN1CCCC(CN2c3ccccc3Sc3ccccc32)C1 (centres undefined) returned Shn3 inh set2 6, TROY signal inh -18, MITF TRPM1 inh -19, Peg3 prom inh -10, EBV LMP1 NFkB -4 and TWEAK-Fn14 inh 19.
Screening CC(=O)c1cccc(NC(=O)c2cc(-c3ccco3)nc3ccccc23)c1 returned Shn3 inh set2 -16, TROY signal inh 19, MITF TRPM1 inh 8, Peg3 prom inh 36, EBV LMP1 NFkB 4 and TWEAK-Fn14 inh 65*.
`Cc1nnnn1/C(=C\c1ccccc1)C(=O)OCC(=O)NC1CCCCC1` gave Shn3 inh set2 -22, TROY signal inh 24, MITF TRPM1 inh 28, Peg3 prom inh 76*, EBV LMP1 NFkB -4 and TWEAK-Fn14 inh 57*.
`Cc1cc(N2CCN(C(=O)Nc3ccc(F)cc3F)CC2)c2ccccc2n1` gave Shn3 inh set2 24, TROY signal inh -2, MITF TRPM1 inh -4, Peg3 prom inh 9, EBV LMP1 NFkB 13 and TWEAK-Fn14 inh 10.
Screening COc1ccc(C(=O)/C=C/c2cccc(OCc3ccccc3)c2)cc1CSCC(=O)O returned Shn3 inh set2 0, TROY signal inh 26, MITF TRPM1 inh 13, Peg3 prom inh 75*, EBV LMP1 NFkB -1 and TWEAK-Fn14 inh 7.
`CCc1ccc2oc(-c3ccc(OC)cc3)cc(=Nc3cccc(C(=O)O)c3)c2c1` gave Shn3 inh set2 17, TROY signal inh 65*, MITF TRPM1 inh -20, Peg3 prom inh -240, EBV LMP1 NFkB 11 and TWEAK-Fn14 inh 85*.
CCc1ccccc1OCCCN1CCCC1 was read as Shn3 inh set2 -10, TROY signal inh -3, MITF TRPM1 inh -7, Peg3 prom inh 9, EBV LMP1 NFkB 6 and TWEAK-Fn14 inh 59*.
Screening Cc1ccc(NC(=O)CO/N=C(\N)c2ccccc2)cc1C returned Shn3 inh set2 89*, TROY signal inh -7, MITF TRPM1 inh -8, Peg3 prom inh -12, EBV LMP1 NFkB -8 and TWEAK-Fn14 inh -3.
For Cc1ccc(CNC(=O)CN(CCc2ccccc2)S(C)(=O)=O)cc1 the results were Shn3 inh set2 -6, TROY signal inh -3, MITF TRPM1 inh 8, Peg3 prom inh 7, EBV LMP1 NFkB -5 and TWEAK-Fn14 inh -4.
COc1cccc(-c2cn3nc4c(nc3n2)CCCC4)c1 was read as Shn3 inh set2 33, TROY signal inh 11, MITF TRPM1 inh 43, Peg3 prom inh -13, EBV LMP1 NFkB 25 and TWEAK-Fn14 inh 6.
`CCOC(=O)N1CCN(c2cc(NCCO)c([N+](=O)[O-])c3nonc23)CC1` gave Shn3 inh set2 5, TROY signal inh -14, MITF TRPM1 inh 6, Peg3 prom inh 4, EBV LMP1 NFkB -4 and TWEAK-Fn14 inh -15.
For CCCNC(=O)/C(=C/c1cn(S(=O)(=O)N(C)C)c2ccccc12)NC(=O)c1ccc(OC)cc1 the results were Shn3 inh set2 11, TROY signal inh -2, MITF TRPM1 inh -4, Peg3 prom inh 10, EBV LMP1 NFkB 4 and TWEAK-Fn14 inh 19.
`CC1CCc2c(sc3nc(C(C)(C)C)nc(N4CCN(C(=O)CCl)CC4)c23)C1` (centres undefined) gave Shn3 inh set2 24, TROY signal inh 1, MITF TRPM1 inh 17, Peg3 prom inh 56*, EBV LMP1 NFkB -16 and TWEAK-Fn14 inh 2.
For O=S1(=O)C=CC(N2CCOCC2)C1 (centres undefined) the results were Shn3 inh set2 -4, TROY signal inh 10, MITF TRPM1 inh -6, Peg3 prom inh -2, EBV LMP1 NFkB 2 and TWEAK-Fn14 inh -7.
Screening CCCCN(CCCC)S(=O)(=O)c1ccc(NC(=O)c2ccc([N+](=O)[O-])cc2Cl)cc1 returned Shn3 inh set2 78, TROY signal inh 31, MITF TRPM1 inh 13, Peg3 prom inh 18, EBV LMP1 NFkB -5 and TWEAK-Fn14 inh 63*.
For CCCCc1cc(-c2n[nH]c(=S)o2)c2ccccc2n1 the results were Shn3 inh set2 10, TROY signal inh 10, MITF TRPM1 inh 1, Peg3 prom inh 28, EBV LMP1 NFkB -2 and TWEAK-Fn14 inh -20.
